CYP2C19 activ: human CYP2C19 activators, primary screen, biochemical, luminescence. 96,000 tested, under 10 active. recombinant CYP2C19, luciferin-H EGE luminescence; active compounds read high; 0 = fully inhibited enzyme, 1 = untreated enzyme. AID 1025, 2008. activation factor at 5 µM;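 active = activation factor of at least 2 at 5 µM in the primary screen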;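 note: 0 = wells with 2.5 mM tranylcypromine and 1 = vehicle-only wells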
CYP2C19 inhib: blockers of cytochrome P450 2C19 activity – biochemical, luminescence, ADME assay, primary screen. P33261. CYP2C19 Supersomes, luciferin-H EGE luminescence, 30 min. inhibition, % at 5 µM. actives 21% (n = 96,000);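 active = CYP2C19 inhibition above a set limit at 5 µM in the primary screen, cut at about 50% in these data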;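 note: plate controls were negative control wells for no effect and 2.5 mM tranylcypromine positive control for full effect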
CYP2C9 inh: blockers of cytochrome P450 2C9 activity – biochemical, luminescence, ADME assay, primary screen | actives 20% (n = 96,000) | CYP2C9 Supersomes, luciferin-H conversion | inhibition, % at 5 µM | P11712;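 active = blocking of liver enzyme CYP2C9 beyond about 50% at 5 µM, limit read from the data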
Target sequence (P11712 whole entry, looked up): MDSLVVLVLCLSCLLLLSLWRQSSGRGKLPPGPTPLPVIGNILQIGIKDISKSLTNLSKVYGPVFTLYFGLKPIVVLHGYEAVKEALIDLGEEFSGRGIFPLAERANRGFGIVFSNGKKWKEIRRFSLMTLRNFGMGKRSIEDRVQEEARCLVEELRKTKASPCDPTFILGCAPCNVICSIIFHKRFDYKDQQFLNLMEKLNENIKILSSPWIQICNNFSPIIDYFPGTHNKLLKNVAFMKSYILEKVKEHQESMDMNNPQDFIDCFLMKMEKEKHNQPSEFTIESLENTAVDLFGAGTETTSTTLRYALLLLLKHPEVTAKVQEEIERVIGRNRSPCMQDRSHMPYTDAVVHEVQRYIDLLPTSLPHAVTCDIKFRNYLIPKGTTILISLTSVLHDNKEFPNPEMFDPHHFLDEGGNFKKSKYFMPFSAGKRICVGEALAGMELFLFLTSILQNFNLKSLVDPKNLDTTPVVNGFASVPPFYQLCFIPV
CYP2C9 activ: human CYP2C9 activators, primary screen, biochemical, luminescence. Cytochrome P450 2C9 (Homo sapiens), P11712. recombinant CYP2C9, luciferin-H conversion; active compounds read high; factor 1 = untreated enzyme, 0 = blocked. activation factor at 5 µM. actives 1.4% (n = 96,000). AID 1024, 2008;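 active = activation factor of 2 or more for CYP2C9 at a 5 µM dose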;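 note: 0 = sulfaphenazole-blocked wells and 1 = vehicle-only wells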
PostGolgi ctrl: growth inhibition of yeast control strain, primary screen, counter-screen for post-Golgi transport modulator project; AID 738, 2007; actives 5% (n = 98,000); inhibition, % at 10 µM; efflux-deficient yeast background strain, growth absorbance A615, 16 h
PostGolgi yeast: phenotypic screen on post-Golgi transport, primary screen; inhibition, % at 10 µM; actives 0.9% (n = 98,000); post-Golgi transport phenotypic cell assay;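 note: yeast cells grown in 1536-well plates; yeast grown about 18 h at 30C before absorbance read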
* = called active by the depositor; . = no result given. This is a sample that favours compounds with a hit; in the whole collection about 32% have one here. Cut-off read from the data, not from the text of the source, unless noted: active = inhibition above about 30%; inactive = the rest.

SMILES	CYP2C19 activ	CYP2C19 inhib	CYP2C9 inh	CYP2C9 activ	PostGolgi ctrl	PostGolgi yeast
COc1cc(C)c(Cl)cc1S(=O)(=O)NCc1ccncc1	0	98*	50*	0.5	-10	-9
COc1ccc(OC)c(-c2cc(C3CCN(c4cc(Cl)nc(N)n4)CC3)[nH]n2)c1	0.6	36	-26	1.3	34*	-4
Cc1cc(C)cc(CC2CC(=O)N(c3cc(C)on3)C2=O)c1 (stereo not given)	.	.	.	.	8	-2
O=C(CSc1nc(C2CC2)nc2ccccc12)N1c2ccccc2Sc2ccc(C(F)(F)F)cc21	0.9	11	92*	0.1	1	-3
COc1cc2c(=O)n(CC3CCCO3)c(=O)n(CC(=O)Nc3cccc(Cl)c3)c2cc1OC (stereo not given)	0.4	63*	85*	0.2	11	3
CC(C)(C)OC(=O)NCCc1nnc(SCC(=O)Nc2cccc(Cl)c2)o1	0.7	35	28	0.7	3	5
NS(=O)(=O)c1ccc(CNC(=O)/C=C/c2c(Cl)cccc2Cl)cc1	1.1	-9	-48	1.5	-1	-6
C=CCN(CC=C)C(=O)c1ccccc1NC(=O)c1ccccc1C	0.5	51*	8	0.9	7	1
CCc1nnc(NC(=O)CSc2nnc(Cc3ccccc3)n2-c2ccccc2)s1	0.7	26	49	0.5	0	-4
Cc1ccccc1-n1c(SCC(=O)N2CCN(c3ccccc3)CC2)nnc1-c1ccncc1	0.2	84*	76*	0.2	8	20
COc1ccc2c(c1)C(C)CC(C)(C)N2C(=O)CSc1ncn[nH]1 (stereo not given)	0.1	88*	64*	0.4	0	-7
COc1ccccc1-c1cc(C(=O)Nc2ccc(F)cc2F)no1	0.9	14	-49	1.5	2	0
Cc1ccc(S(=O)(=O)/N=S(\C)CC2CC2(Cl)Cl)cc1 (stereo not given)	0.4	58*	-60	1.6	25	-7
CC(=O)c1ccc(NS(=O)(=O)Cc2ccc(Cl)cc2)cc1	0.3	74*	77*	0.2	6	22
CCCCNC(=O)CCCCCNS(=O)(=O)c1ccc(OC)cc1	0.8	16	27	0.7	-4	-3
CCCc1nc2oc3cc(OC)ccc3c(=O)c2c(=O)n1Cc1ccco1	0.9	7	-12	1.1	-3	-1
CCC(=O)OCC(=O)c1c(N)n(Cc2ccccc2)c(=O)n(C)c1=O	0.3	66*	42	0.6	-2	0
COc1ccc(-c2coc3cc4oc(=O)cc(C)c4cc23)cc1F	0.4	58*	11	0.9	5	0
COC(=O)c1c(O)c2c([nH]c1=O)CCCC2	1	3	-9	1.1	5	1
CC1CCCC(NC(=O)Cn2cc3c(n2)CCCCC3)C1C (stereo not given)	1	-1	-45	1.4	-1	-1
Cc1nnc(NC(=O)c2c(-c3ccccc3)noc2C)s1	1	-5	-1	1	0	-26
Cc1cc(-c2ccccc2)n2ncc(C#N)c2n1	0.9	7	-10	1.1	0	2
Cc1ccc(C(=O)NCCNC(=O)CN2CCOCC2)cc1	1	-1	-6	1.1	22	1
COc1cc(OC)cc(C(=O)N[C@H](C(=O)NC23CC4CC(CC(C4)C2)C3)C(C)C)c1	0.5	46	44	0.6	28	47*
CN(Cc1ccccc1)Cc1nc2c(c(=O)n(C)c(=O)n2C)n1CCCc1ccccc1	0.2	83*	94*	0.1	52*	4
SMILES	CYP2C19 activ	CYP2C19 inhib	CYP2C9 inh	CYP2C9 activ	PostGolgi ctrl	PostGolgi yeast
CC(=O)Nc1ccc(S(=O)(=O)Nc2c(C)nn(-c3ccccc3)c2C)cc1	0.8	18	17	0.8	-2	-4
Cc1c(Cc2ccccc2)c(=O)oc2c(CN(C)C)c(O)c(Cl)cc12	.	.	.	.	-2	1
O=C(Cn1cnc2ccccc2c1=O)Nc1cccc(-c2nnc3n2CCCCC3)c1	0.4	57*	49	0.5	-7	-14
COC(=O)c1cccc(N(C(=O)c2cnccn2)C(C(=O)NCc2ccccc2)c2ccco2)c1 (stereo not given)	0.3	71*	48	0.5	7	-4
CCCc1cc(-c2nc(N)ncc2-c2ccc3c(c2)OCCCO3)c(O)cc1OC	0.6	42	68*	0.3	40*	-12
CC(C)Cn1c(-c2csc3ccccc23)n[nH]c1=S	0.2	78*	34	0.7	12	2
Cc1nnc(NC(=O)CSc2cn(CCNC(=O)c3ccccc3)c3ccccc23)s1	0.9	13	49	0.5	5	-1
O=C(NCCN1CCOCC1)c1cc2sccc2n1Cc1ccc(Cl)cc1	0.3	70*	69*	0.3	13	9
CCOc1cc(/C=N/NC(=O)CNc2ccc(C)cc2)ccc1OC(=O)c1ccccc1	0.9	7	21	0.8	8	-1
O=C(CC12CC3CC(CC(C3)C1)C2)Nc1cccc2ncccc12	0.5	51*	27	0.7	13	.
CCOc1ccc(-c2nnn(CC(=O)c3cc(OC)ccc3OC)n2)cc1	0.9	12	-57	1.6	1	-6
CCOc1cccc(=O)c2c(C)oc(C)c12	0.8	22	95*	0	-1	5
O=C(NCS(=O)(=O)c1ccccc1)c1ccccc1	0.3	70*	12	0.9	0	2
Cc1c(OCC(=O)OC(C)(C)C)ccc2c3c(c(=O)oc12)CCC3	0.8	15	2	1	17	-1
CCCNc1nc(NCC)nc(OC)n1	1	3	-31	1.3	6	-1
CCOc1ccc(-n2c(SCc3nc(-c4cccs4)no3)nnc2-c2ccncc2)cc1	0.1	92*	94*	0.1	2	-6
CCOC(=O)C1=C(C)NC2=C(C(=O)CCC2)C1c1cccnc1 (stereo not given)	0.7	35	32	0.7	-4	-1
Cc1ccccc1NC(=O)Cn1c(=O)n(C)c2ccccc21	0.8	23	-11	1.1	6	-2
Cc1onc(-c2ccccc2Cl)c1C(=O)Nc1cnn(Cc2ccccc2)c1	0.9	9	37	0.6	.	.
CCOc1ccc(-c2nc(CSCC(=O)N3CCN(C(=O)c4ccco4)CC3)c(C)o2)cc1	0.5	45	80*	0.2	1	-1
Clc1ccc(OCCCCSc2ncccn2)cc1	0.9	10	18	0.8	15	-4
